Assay outcomes from PubChem.
Rows were chosen to be rich in hits. Some 7.9% of all compounds tested hit in one or more screens of this group.
MITF inh: blocks MITF activity; TRPM1 promoter luciferase, luminescence, 24 h; 0.28% of 37,000 active; inhibition, % (no concentration beside the values); in the data active means inhibition above about 85%; inconclusive means no clear call, values can overlap the other calls; inactive means below about 68%;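 further: human melanocyte line stably carrying TRPM1 promoter luciferase reporter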
NOMO-1 viab: STK33 inhibitor candidate reducing NOMO-1 cell viability; NOMO-1 AML viability, CellTiter-Glo luminescence, 72 h; inhibition, % (no concentration beside the values); 7.5% of 37,000 active; AID 2330; in the data active means inhibition above about 80%; inconclusive means no clear call, values can overlap the other calls
PD-1 reversal: reversal of PD-1 mediated T-cell inhibition. activation, % (concentration not given with the values). primary human CD4 T cells, PD-L1 beads, CellTiter-Glo 96 h. 29,000 tested, under 10 active. AID 2316; call rule not given here
Hedgehog inh: blocks Sonic Hedgehog signaling; AID 2313; Shh-LIGHT2 Gli-luciferase reporter, 30 h; inhibition, % (no concentration beside the values); 2.1% of 22,000 active;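 active means mean inhibition across valid replicates above about 65%, limit read from the data; inconclusive means mean under the limit, yet half or more replicates past it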;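 further: pathway switched on by Shh-conditioned medium diluted 1 in 25 in low serum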
A number is an active result; – = inactive; ? = inconclusive; · = no result given.

SMILES	MITF inh	NOMO-1 viab	PD-1 reversal	Hedgehog inh
C/C=C(\C)C(=O)O[C@H]1C=C(CO)C(=O)[C@H](OC(C)=O)[C@H]1C(C)C	–	122.2	–	–
CCCCC[C@H](O)CC(=O)CCc1ccc(O)c(OC)c1	–	–	·	–
C[C@@H]1CN([C@H](C)CO)C(=O)c2cccc(NC(=O)Nc3ccccc3)c2O[C@H]1CN(C)Cc1ccc(Cl)c(Cl)c1	–	106	–	–
NC(=O)CN1C(=O)C(O)(CC(=O)c2ccc(Cl)cc2Cl)c2ccccc21 (stereo unspecified)	–	–	·	·
O=C(CC1(O)C(=O)N(Cc2ccccc2)c2ccc(Br)cc21)c1ccc2c(c1)OCCO2 (stereo unspecified)	–	–	–	·
CC1(C)CC[C@]2(C(=O)O)CC[C@]3(C)C(=CCC4[C@@]5(C)CC[C@H](O[C@@H]6O[C@H](CO)[C@@H](O)[C@H](O)[C@H]6O)C(C)(C)C5CC[C@]43C)[C@@H]2C1 (stereo partly specified)	–	120	–	89
Cc1ccc(NC(=O)CSc2nnnn2-c2ccc(Cl)c(C(=O)O)c2)cc1C	–	–	·	·
C[C@H]1CN([C@@H](C)CO)C(=O)c2cc(NS(=O)(=O)c3ccc(F)cc3)ccc2O[C@@H]1CN(C)Cc1ccc(-c2ccccc2)cc1	–	100.5	–	–
Cc1noc(C)c1NC(=O)Nc1ccc2c(c1)C(=O)N([C@H](C)CO)C[C@H](C)[C@@H](CN(C)Cc1ccc(Oc3ccccc3)cc1)O2	–	–	·	–
C[C@@H]1CN([C@@H](C)CO)C(=O)Cc2cc(NC(=O)Nc3ccc(C(F)(F)F)cc3)ccc2O[C@@H]1CN(C)C(=O)Nc1ccc2c(c1)OCO2	–	124.6	·	82.6
Cc1ccc(S(=O)(=O)N(C)C[C@@H]2Oc3ccc(NC(=O)Nc4ccc(F)cc4)cc3CC(=O)N([C@H](C)CO)C[C@@H]2C)cc1	–	126.7	–	–
COC(=O)C1=C(C)NC(=O)CC1c1ccccc1C (stereo unspecified)	–	–	–	–
CCOC(=O)c1c(CNc2cccc(C(N)=O)c2)n(C)c2cc(Br)c(OC(C)=O)cc12	–	–	–	–
CCCSc1ccc2nc(NC(=O)OC)[nH]c2c1	–	117.7	·	–
C[C@@H]1CN([C@@H](C)CO)C(=O)c2cccc(NC(=O)C3CCCCC3)c2O[C@H]1CN(C)Cc1ccc(Oc2ccccc2)cc1	–	119.6	–	–
O=C(CC1(O)C(=O)N(CCc2ccccc2)c2ccc(Cl)cc21)c1ccco1 (stereo unspecified)	–	–	·	·
Cc1ccc(S(=O)(=O)Nc2ccc3c(c2)C(=O)N([C@H](C)CO)C[C@H](C)[C@H](CN(C)Cc2ccc(C(F)(F)F)cc2)O3)cc1	–	93.2	–	–
COc1ccc(S(=O)(=O)Nc2ccc3c(c2)CC(=O)N([C@@H](C)CO)C[C@H](C)[C@@H](CN(C)Cc2ccc(C(F)(F)F)cc2)O3)cc1	–	112.5	–	–
C[C@@H]1CN([C@H](C)CO)C(=O)c2cccc(NC(=O)Nc3cccc4ccccc34)c2O[C@@H]1CN(C)Cc1ccc(Cl)c(Cl)c1	–	–	–	–
C[C@H](CO)N1C[C@H](C)[C@H](CN(C)Cc2ccccc2)Oc2ccc(NC(=O)Cc3cn(C)c4ccccc34)cc2C1=O	–	–	–	–
COC(=O)COc1cccc(NC(=O)c2ccc(Cl)cc2)c1	–	113.6	·	·
CCOC(=O)c1c(NC(=O)CSc2nc3c(cc2C#N)CCCC3)sc2c1CCCC2	–	–	–	·
C[C@@H]1CN([C@@H](C)CO)C(=O)c2cc(NC(=O)Nc3ccc4c(c3)OCO4)ccc2O[C@@H]1CN(C)Cc1ccc(Cl)c(Cl)c1	–	95.3	–	·
C[C@@H]1CN([C@H](C)CO)C(=O)Cc2cc(NC(=O)Nc3ccc(F)cc3)ccc2O[C@@H]1CN(C)S(=O)(=O)c1cn(C)cn1	–	–	·	–
COC(=O)C(C)Sc1ncnc2scc(-c3ccc(Cl)cc3)c12 (stereo unspecified)	–	–	–	·
SMILES	MITF inh	NOMO-1 viab	PD-1 reversal	Hedgehog inh
COc1ccc(NC(=O)Nc2cccc3c2O[C@H](CN(C)Cc2ccc(C(=O)Nc4ccccc4N)cc2)[C@H](C)CN([C@H](C)CO)C3=O)cc1	–	140	–	·
COc1ccc(CN(C)C[C@@H]2Oc3c(NC(=O)Nc4ccccc4)cccc3C(=O)N([C@@H](C)CO)C[C@H]2C)cc1	–	100	·	–
C[C@H](CO)N1C[C@H](C)[C@H](CN(C)Cc2ccccc2)Oc2ccc(NC(=O)Nc3ccc(C(F)(F)F)cc3)cc2CC1=O	–	?	–	–
C=C1C(=O)O[C@@H]2[C@H]3O[C@]3(C)CCC=C(C)CC[C@@H]12	93.1	141.0	–	82.1
CC1(NC(=S)Nc2ccc(O)cc2)CCS(=O)(=O)C1 (stereo unspecified)	–	–	–	·
CCC1c2[nH]c3ccccc3c2CCN1C(=O)c1ccc(Cl)cc1 (stereo unspecified)	–	84.2	–	–
CN1C(=O)C(O)(CC(=O)c2ccccn2)c2cc(Br)ccc21 (stereo unspecified)	–	117.0	–	·
C[C@H](CO)N1C[C@H](C)[C@H](CN(C)S(=O)(=O)c2cn(C)cn2)Oc2ccc(NC(=O)NC3CCCCC3)cc2CC1=O	–	–	–	77
Cc1ccc(S(=O)(=O)Nc2cccc3c2O[C@H](CN(C)Cc2ccc(Cl)c(Cl)c2)[C@H](C)CN([C@@H](C)CO)C3=O)cc1	–	103.9	·	–
Cc1c(NC(=O)COc2ccc(I)cc2)cccc1C(=O)O	–	–	–	·
Cc1ccc(S(=O)(=O)N(C)C[C@@H]2Oc3ccc(NC(=O)Nc4ccccc4)cc3CC(=O)N([C@H](C)CO)C[C@@H]2C)cc1	–	99.7	·	–
C[C@@H]1CN([C@H](C)CO)C(=O)Cc2cc(NC(=O)Nc3ccc(C(F)(F)F)cc3)ccc2O[C@H]1CN(C)Cc1ccc(Oc2ccccc2)cc1	–	112	·	·
Cc1nc(-c2ccccc2)sc1C(=O)C1C(=O)C(=O)N(CCCN2CCOCC2)C1c1cccs1 (stereo unspecified)	–	–	–	·
CC(=O)Nc1ccc(C(=O)CSc2nnc(-c3ccccc3Cl)o2)cc1	–	–	·	·
CC(C)NS(=O)(=O)c1ccc(OCC(=O)O)cc1	–	–	–	·
C[C@H](CO)N1C[C@H](C)[C@@H](CN(C)Cc2ccccc2)Oc2c(NC(=O)Nc3ccc(C(F)(F)F)cc3)cccc2C1=O	–	115.2	–	–
Cc1coc(C)c1C(=O)CC1(O)C(=O)N(CCc2ccccc2)c2ccc(Cl)cc21 (stereo unspecified)	–	88.0	·	·
COc1ccc(-c2nn(C)c(=O)c3ccccc23)cc1CNS(=O)(=O)c1ccc(Cl)cc1	–	–	–	·
COc1cc2c(c(OC)c1OC)-c1cc3c(cc1C[C@H]1C(=O)OC[C@@H]1C2)OCO3	–	106	–	–
Cc1ccc(-n2c(Cn3ncc4ccccc4c3=O)n[nH]c2=S)c(Br)c1	–	–	–	·
Cc1coc(C)c1C(=O)CC1(O)C(=O)N(Cc2ccc(Cl)cc2)c2ccccc21 (stereo unspecified)	–	–	–	·
COc1ccccc1NC(=O)CSc1nnnn1-c1c(C)cccc1C	–	–	–	·
CC(C)(C)C1CCc2c(sc(NC(=O)COc3ccc(Cl)cc3)c2C(N)=O)C1 (stereo unspecified)	–	89.1	·	·
C[C@@H]1CN([C@@H](C)CO)C(=O)c2cc(NC(=O)Cc3cn(C)c4ccccc34)ccc2O[C@@H]1CN(C)Cc1ccc(C(F)(F)F)cc1	–	106	–	–
Cc1noc(C)c1NC(=O)Nc1ccc2c(c1)C(=O)N([C@H](C)CO)C[C@@H](C)[C@@H](CN(C)Cc1ccc(Oc3ccccc3)cc1)O2	–	–	–	67.2
